Screening data from PubChem.
Furin inhibitor = human furin inhibitors, primary screen, biochemical, fluorescence intensity. P09958. purified furin, fluorogenic substrate cleavage. inhibition, % at 20 µM or 30 µM. 0.061% of 220,000 active. AID 463115, 2010; in the data active = inhibition above about 25%
Target sequence (P09958 108-714 limits assumed): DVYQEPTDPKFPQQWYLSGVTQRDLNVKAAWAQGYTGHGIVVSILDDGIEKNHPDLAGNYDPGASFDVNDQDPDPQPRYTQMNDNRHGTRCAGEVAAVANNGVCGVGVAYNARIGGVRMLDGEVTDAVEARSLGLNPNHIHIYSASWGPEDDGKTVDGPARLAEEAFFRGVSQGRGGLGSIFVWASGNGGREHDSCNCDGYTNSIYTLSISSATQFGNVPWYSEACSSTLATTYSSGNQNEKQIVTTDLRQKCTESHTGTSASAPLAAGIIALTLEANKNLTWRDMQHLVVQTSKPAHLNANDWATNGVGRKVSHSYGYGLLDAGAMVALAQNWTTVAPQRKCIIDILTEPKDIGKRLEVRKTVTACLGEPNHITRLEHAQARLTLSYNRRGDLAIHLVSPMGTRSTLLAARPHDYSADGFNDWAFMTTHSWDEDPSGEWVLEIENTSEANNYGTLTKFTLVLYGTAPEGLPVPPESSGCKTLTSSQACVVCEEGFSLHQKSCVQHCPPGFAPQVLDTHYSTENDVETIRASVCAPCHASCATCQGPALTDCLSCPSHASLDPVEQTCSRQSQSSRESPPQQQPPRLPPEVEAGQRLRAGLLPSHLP
EP2 modulator = EP2 receptor modulators, cAMP readout, primary screen, cell-based, HTRF cAMP, PGE2 stimulation. 0.83% of 260,000 active. induction, % at 25 µM. EP2-expressing cells, cAMP HTRF FRET, PGE2 co-stimulation. AID 940, 2007;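 active = compounds whose cAMP rise, as percent of the full-agonist control response, exceeds 60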;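 also: rat C6 glioma line stably carrying human EP2 under a CMV promoter; the protocol text gives 20 µM as final concentration; 100% = response of wells given 1 µM PGE2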
m-calpain inh = inhibitors of pig calpain II, primary screen, biochemical, fluorogenic peptide substrate, 1536-well | purified calpain II, 30 min | 0.37% of 220,000 active | AID 1236, 2008 | inhibition, % at 16 µM;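 active = inhibition above about 50%, limit read from the data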
HMGR II inh = inhibitors of E. faecalis class II HMGR, primary screen, biochemical, Enterococcus faecalis | HMG-CoA reductase (Enterococcus faecalis, mvaE) | purified E. faecalis HMGR, NADPH absorbance 340 nm kinetic | inhibition, % at 10 µM | 0.41% of 190,000 active | AID 1066, 2008;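 active = inhibition above a set limit, the median over all tested compounds plus 3 SD, cut at about 9.5% in these data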;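 also: enzyme runs in reverse so mevalonate oxidation gives rising NADPH absorbance; 0% = complete reaction with DMSO and 100% = background rate lacking mevalonate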
PGE2 EP2 inh = human EP2 receptor antagonists, primary screen, TR-FRET cAMP, C6 glioma cells; Prostaglandin E2 receptor EP2 subtype (Homo sapiens), P43116; C6 glioma cells expressing human EP2; cells stimulated with saturating PGE2; inhibition, % at 25 µM; 0.52% of 260,000 active;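 active = percent inhibition above 40 after rounding to a whole number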;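 also: rat C6 glioma host cells with rolipram phosphodiesterase inhibitor present; the protocol text gives 20 µM as final concentration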
* marks the source's active call; other numbers are inactive results; i = inactive; . = not tested or not shown; ! = repeats disagree. Most compounds without a hit are left out; they make up all but 1.9% or so of the library.

SMILES | Furin inhibitor | EP2 modulator | m-calpain inh | HMGR II inh | PGE2 EP2 inh
COc1cc(/C=C2/C(=O)c3cccc([N+](=O)[O-])c3C2=O)c(Br)cc1O | -12 | -96 | -36 | 4 | 49*
COc1ccccc1-n1c(SCC(=O)N2CCc3ccccc32)nnc1-c1cccnc1 | . | -14 | . | . | 13
CC1=c2c(oc3cc(O)c(Nc4c(C)cc(O)cc4O)c(C)c23)=CC(=O)C1=Nc1c(C)cc(O)cc1O | . | -7 | . | . | 53*
Cc1c(C(=O)NCc2cccnc2)sc2nc(-c3ccc(F)cc3)cn12 | -28 | 8 | 78* | -5 | 9
CCOc1ccc2nc(NCCCNC(=S)NCCOC)c(C#N)cc2c1 | . | -56 | . | . | 12
CN(CCc1ccccn1)c1ccc2c(c1)C(=O)c1ccccc1-2 | . | -63 | . | . | 75*
COc1ccc2cc(C#N)c(SCC(=O)N3CC(=O)Nc4ccccc43)nc2c1 | -25 | 73*! | -13 | . | 31
C=CCSc1nc2ccccc2c(=O)n1CCc1ccccc1 | . | 70* | . | . | 10
Cc1cc(C)c2c(=O)n(CC(=O)Nc3cccc(F)c3)sc2n1 | -6 | -54 | -18 | . | 84*
CCCn1c(=N)n(CCOCCOCCn2c(=N)n(CCC)c3ccccc32)c2ccccc21 | -15 | . | . | . | .
COC(=O)c1cc2occc2n1Cc1nc(-c2ccccc2Cl)oc1C | -21 | 49 | -12 | -3 | 11
Cc1ccc(S(=O)(=O)Nc2cccc(/C=C/C(=O)O)c2)cc1 | -19 | -10 | 6 | 11* | 5
CCC(c1nnnn1Cc1ccco1)N(Cc1cc2cc(C)ccc2[nH]c1=O)C1CCCC1 (stereo not drawn) | . | 27 | . | . | 10
COCCN1CC2=C(C1=O)C(c1ccc(Cl)c(Cl)c1)NC(=O)N2 (stereo not drawn) | . | -33 | . | . | 12
COc1ccc(NC(=O)c2cncc(Br)c2)c(S(=O)(=O)N2CCOCC2)c1 | -21 | -23 | -6 | 11* | 12
N#CC(c1ccc(Cl)cc1)N1CCOCC1 (stereo not drawn) | -14 | 7 | 7 | -4 | 2
O=C(Cn1ncc2ccccc21)N1CCN(c2cccc(C(F)(F)F)c2)CC1 | -28 | -35 | -7 | 18* | 14
Cc1ccc(S(=O)(=O)/N=C2/C=C(Sc3ncn[nH]3)C(=O)c3ccccc32)cc1 | -20 | -70 | -18 | -3 | 126*
Cc1ccc(C)c(N2CCN(Cc3nnnn3C3CCCCC3)CC2)c1 | -14 | 61*! | -1 | 0 | 9
COC(=O)c1cc(F)c(-n2cncn2)c(F)c1 | -18 | 1 | -3 | 2 | 10
CC(C)(C)c1nc(SCC(=O)c2ccccc2)c2ccccc2n1 | 2 | 53 | 52* | -7 | 12
CCOC(=O)c1cccc(NC(=O)CSc2nnnn2-c2ccc(OCC)cc2)c1 | . | -79 | . | . | 14
O=C1CC(c2ccccc2)CC(=O)C1=CN1CCCC1 (stereo not drawn) | 33* | 16 | 8 | . | 6
C[C@@H]1c2ccccc2Cn2cc3c(c21)C(=O)c1cccc(OP(=O)(O)OCc2ccccc2)c1C3=O | . | 25 | . | . | 42*
COc1cc(/C=N/NC(=O)c2ccc(COc3ccccc3Cl)o2)cc(Br)c1O | -20 | -68 | -29 | -2 | 75*
SMILES | Furin inhibitor | EP2 modulator | m-calpain inh | HMGR II inh | PGE2 EP2 inh
COc1ccc(C(=O)c2no[n+]([O-])c2C(=O)c2ccc(OC)cc2)cc1 | -7 | -1 | 9 | -2 | 65*
COc1cccc(C(=O)Nc2ccc(-c3nc4ccccc4o3)c(O)c2)c1 | -32 | 7 | -229 | -3 | 9
Cc1cc(=O)oc2c3c4c(cc12)OCCN4CCC3 | -38 | -13 | i | -2 | 11
CC(C)(C)NC(=O)c1cccc2c1OC(C)(C)C2 | -17 | 40 | -5 | 0 | 5
CCOC(=O)CN1C(=O)C2(OCCO2)c2cc(Br)ccc21 | . | -7 | . | . | 6
Cc1ncc(-c2ccncc2)c(C2CCN(C(=O)CCc3ccc(C)o3)CC2)n1 | . | -32 | . | . | .
Cc1cc(=O)[nH]c2ccc(Cl)cc12 | -20 | 13 | -21 | -2 | 10
Cc1cc(C)c2[nH]c(C(=O)NCCn3nc(C)nc3C)c(C)c2c1 | . | -32 | . | . | 6
Cn1cccc1C(=O)OCC(=O)N1CC(=O)Nc2ccccc21 | -36 | 2 | -13 | 11* | 4
O=C(O)CC[P+](c1ccccc1)(c1ccccc1)c1ccccc1 | . | 11 | . | . | 47*
Cc1cc2ccccc2n2c(=O)n(CC(=O)N3CCCCC3C)nc12 (stereo not drawn) | . | -17 | . | . | .
Cc1cc(-c2ccccc2)nc(N(C)N)c1S(C)(=O)=O | -14 | -10 | -16 | 11* | 3
CCCCOCCCNC(=O)c1ccc(OCC)cc1 | -13 | 11 | 27 | 10* | 13
COc1cccc(-c2nnc3sc(-c4ccccc4)nn23)c1 | -13 | 24 | 10 | 2 | 2
Cc1cccc(OCCCSc2nc3ccc(C)cc3[nH]2)c1 | 5 | -8 | 71* | -4 | 16
N#Cc1cn(Cc2ccc(Cl)cc2)c2ccccc12 | . | 67* | . | . | 15
CCC(CO)NCc1sccc1C (stereo not drawn) | -26 | 16 | -9 | 10* | 3
Fc1ccc(Cn2nnnc2CN2CCN(c3nc4ccccc4s3)CC2)cc1 | . | -99 | . | . | 7
CS(=O)(=O)c1cncnc1C1CCCN(CC(=O)N2CCOCC2)C1 (stereo not drawn) | . | 8 | . | . | .
C=CCn1c(SCC(=O)Nc2ccc(Cl)cc2)nnc1-c1ccncc1 | . | -22 | . | . | 10
CC1CCN(c2nc3c(cc2C#N)COC(C)(C)C3)CC1 | -37 | 47 | -317 | 9.7* | 10
O=C(COC(=O)Cc1ccc(Br)cc1)NC1CCCCC1 | -14 | 1 | 40 | -3 | 8
CCOC(=O)CCC(NC(=O)CCC(=O)NC(CCC(=O)OCC)C(=O)OCC)C(=O)OCC (stereo not drawn) | -5 | 33 | 9 | -2 | 9
COc1ccccc1-c1noc(-c2cc(OC)c(OC)c(OC)c2)n1 | -23 | 6 | -1 | -7 | 6
CSc1ncc(C(=O)NC2(c3ccccc3)CCCC2)cn1 | . | -39 | . | . | 2
Cc1ccccc1C(=O)Oc1ccc(Sc2ccc(O)cc2)cc1 | -4 | -1 | 113* | -2 | .
Cc1cc([N+](=O)[O-])nn1CC(=O)Nc1ccc(F)cc1 | -29 | -20 | 5 | 11* | 8
CN(CCOc1ccccc1)C(=O)c1cnn(-c2ccc(F)cc2)c1 | . | -55 | . | . | 7
O=C1C=C(Nc2ccccc2)C(=O)c2ccccc21 | -12 | -18 | 57* | -2 | 37
CCC(C)N=Cc1c(Nc2ccccc2)nc2c(C)cccn2c1=O (stereo not drawn) | -16 | 66* | 13 | . | 0
